Laboratory results from publication PMC3218832.

Tests used:
Experiment in all cases: protein binding microarray; high values mean tight binding
Settings in all cases: dsDNA, one strand shown
[1] = molecular target: RELARELA (p65 homodimer) (Homo sapiens, UniProt Q04206 1-307)
[2] = molecular target: p50p50 homodimer (Homo sapiens, UniProt P19838 7-356)
[3] = molecular target: T1, p52p52 homodimer (Homo sapiens, UniProt Q00653 4-332)
T1 sequence: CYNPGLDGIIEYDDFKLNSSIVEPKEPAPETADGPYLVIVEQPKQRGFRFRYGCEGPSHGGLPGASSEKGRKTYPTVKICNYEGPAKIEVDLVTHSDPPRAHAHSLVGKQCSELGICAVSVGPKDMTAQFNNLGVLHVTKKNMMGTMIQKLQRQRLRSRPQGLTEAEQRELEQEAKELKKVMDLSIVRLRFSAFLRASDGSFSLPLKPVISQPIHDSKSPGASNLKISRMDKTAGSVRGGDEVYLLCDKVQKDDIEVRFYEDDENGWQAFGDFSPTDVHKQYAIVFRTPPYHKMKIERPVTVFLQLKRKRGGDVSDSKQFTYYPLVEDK

[4] = molecular target: RELA (p65) subunit of heterodimer;p50 subunit (Homo sapiens;Homo sapiens, UniProt Q04206;P19838 1-307;7-356)
Sequence of RELA (p65) subunit of heterodimer;p50 subunit (Q04206 1-307, chain 1 of 2): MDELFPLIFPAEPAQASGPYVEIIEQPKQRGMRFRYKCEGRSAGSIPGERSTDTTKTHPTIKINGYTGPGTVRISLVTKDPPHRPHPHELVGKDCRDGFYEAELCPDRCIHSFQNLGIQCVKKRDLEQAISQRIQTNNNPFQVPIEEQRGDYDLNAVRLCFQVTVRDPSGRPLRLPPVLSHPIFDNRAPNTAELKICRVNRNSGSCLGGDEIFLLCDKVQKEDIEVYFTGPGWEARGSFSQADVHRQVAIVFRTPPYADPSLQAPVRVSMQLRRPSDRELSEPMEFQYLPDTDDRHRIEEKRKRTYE
Sequence of RELA (p65) subunit of heterodimer;p50 subunit (P19838 7-356, chain 2 of 2): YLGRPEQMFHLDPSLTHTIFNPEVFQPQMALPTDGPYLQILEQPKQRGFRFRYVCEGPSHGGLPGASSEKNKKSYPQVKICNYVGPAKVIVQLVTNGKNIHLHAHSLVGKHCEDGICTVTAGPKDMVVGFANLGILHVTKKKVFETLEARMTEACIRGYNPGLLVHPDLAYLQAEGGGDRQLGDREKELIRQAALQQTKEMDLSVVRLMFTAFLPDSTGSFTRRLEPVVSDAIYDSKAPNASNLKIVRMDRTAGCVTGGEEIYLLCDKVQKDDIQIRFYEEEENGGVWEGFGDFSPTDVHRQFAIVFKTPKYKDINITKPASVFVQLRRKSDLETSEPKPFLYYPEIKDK

[5] = molecular target: RELA (p65) subunit of heterodimer;p52 subunit (Homo sapiens;Homo sapiens, UniProt Q04206;Q00653 1-307;4-332)
[6] = molecular target: RELB subunit;p50 subunit (Homo sapiens;Homo sapiens, UniProt Q01201;P19838 120-401;7-356)
[7] = molecular target: T2, RELB subunit;p52 subunit (Homo sapiens;Homo sapiens, UniProt Q01201;Q00653 120-401;4-332)
T2 sequence 1: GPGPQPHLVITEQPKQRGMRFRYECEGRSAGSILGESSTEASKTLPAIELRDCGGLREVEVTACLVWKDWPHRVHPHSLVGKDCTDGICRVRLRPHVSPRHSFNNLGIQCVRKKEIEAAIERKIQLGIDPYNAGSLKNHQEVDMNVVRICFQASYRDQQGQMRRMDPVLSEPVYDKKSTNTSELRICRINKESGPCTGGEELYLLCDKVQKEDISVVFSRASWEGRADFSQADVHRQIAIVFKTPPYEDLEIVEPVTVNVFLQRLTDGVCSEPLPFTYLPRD
T2 sequence 2: T1 sequence

[8] = molecular target: C-Rel subunit;p50 subunit (Homo sapiens;Homo sapiens, UniProt Q04864;P19838 1-285;7-356)
[9] = molecular target: T3, C-Rel subunit;p52 subunit (Homo sapiens;Homo sapiens, UniProt Q04864;Q00653 1-285;4-332)
T3 sequence 1: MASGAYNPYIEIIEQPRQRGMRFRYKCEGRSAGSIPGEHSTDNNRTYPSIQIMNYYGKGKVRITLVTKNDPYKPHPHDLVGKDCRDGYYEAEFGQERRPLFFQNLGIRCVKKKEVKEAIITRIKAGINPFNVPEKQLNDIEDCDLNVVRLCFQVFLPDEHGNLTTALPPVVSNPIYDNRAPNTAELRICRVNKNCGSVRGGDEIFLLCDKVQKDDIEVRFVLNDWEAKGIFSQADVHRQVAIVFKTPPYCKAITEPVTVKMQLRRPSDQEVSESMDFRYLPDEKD
T3 sequence 2: T1 sequence

Sequence of RELARELA (p65 homodimer) (Q04206 1-307): as the sequence (Q04206 1-307, chain 1 of 2) above
Sequence of p50p50 homodimer (P19838 7-356): as the sequence (P19838 7-356, chain 2 of 2) above

Sequence	binding signal [1] [z-score]	binding signal [2] [z-score]	binding signal [3] [z-score]	binding signal [4] [z-score]	binding signal [5] [z-score]	binding signal [6] [z-score]	binding signal [7] [z-score]	binding signal [8] [z-score]	binding signal [9] [z-score]
GAAATGACCCT	-0.43	-0.328	-0.304	-0.247	-0.11	-0.287	-0.38	-0.632	-0.223
AGAGGAATCCC	0.476	0.189	0.335	0.188	0.227	0.0745	0.269	0.405	0.416
GGAATATCCCT	2.04	0.687	1.23	1.41	1.36	0.471	1.04	0.979	1.6
GAATTGTTCCT	0.0616	-1.38	-0.497	-0.672	-0.721	-1.09	-0.587	-0.937	-0.574
CGATAGCCCCC	-0.556	0.93	0.275	0.352	0.57	0.492	0.523	0.288	0.258
AAGTGTTCCCC	0.872	0.916	0.928	1.24	0.915	1.13	1.14	1.33	0.844
GGAGTGGCCCT	-0.154	-1.1	-0.562	-0.155	-0.329	-0.631	-0.334	-0.305	-0.0519
CAGATGACCCC	-0.4	-0.382	-0.355	-0.422	-0.386	-0.204	-0.302	-0.754	-0.39
GAATATTCCCT	1.37	1.19	1.3	1.24	1.28	1.04	1.2	0.882	1.16
AAATTCATCCT	0.0684	-0.972	-0.568	-0.664	-0.9	-0.972	-0.72	-1.11	-0.904
GGGTTTGCCCT	1.25	-0.184	0.265	0.277	0.423	-0.518	-0.154	0.409	0.225
CGAATCATCCC	-0.386	-0.966	-0.352	-0.734	-0.619	-0.644	-0.752	-0.745	-0.523
AGAAAGTCCCC	1.93	1.38	2.13	1.84	1.96	2.19	1.93	1.62	1.91
GAAGTGTCCCT	-0.0315	0.834	0.946	0.67	1.04	1.07	1.37	0.382	0.65
AGATGAACCCC	-0.232	-0.284	-0.287	-0.402	-0.342	-0.255	-0.0728	-0.464	-0.256
GAATTCACCCC	0.545	0.437	0.192	0.892	0.806	0.49	0.753	0.643	0.698

Sequence	binding signal [1] [z-score]	binding signal [2] [z-score]	binding signal [3] [z-score]	binding signal [4] [z-score]	binding signal [5] [z-score]	binding signal [6] [z-score]	binding signal [7] [z-score]	binding signal [8] [z-score]	binding signal [9] [z-score]
AGAAGCATCCC	-0.382	-1.4	-0.607	-0.83	-0.795	-0.706	-0.776	-1.06	-0.81
AGAGGAGCCCC	-0.573	0.291	0.0479	-0.113	-0.0242	0.0681	0.0342	-0.0137	-0.225
AGAGGTGTCCT	-0.184	-1.69	-0.541	-0.927	-0.707	-0.854	-0.664	-1.22	-0.658
CGAGACGCCCC	-0.513	0.148	-0.0437	0.0369	-0.155	0.237	0.231	0.27	-0.0784
AAAATACCCCT	1.01	1.41	1.92	1.65	1.8	1.63	2.25	1.26	1.95
GGGAGTGTCCT	0.931	-0.152	0.385	0.0362	0.309	-0.212	0.00999	-0.0276	0.382
GAGGTCCCCCT	0.588	1.14	0.954	1.63	1.22	1.56	1.97	1.28	1.05
AGGAGGTCCCC	0.488	0.454	0.466	0.767	0.75	0.631	0.644	0.617	0.715
AAATATGTCCT	-0.0065	-1.09	-0.534	-0.78	-0.678	-0.828	-0.738	-0.967	-0.696
CAGTGTTTCCT	0.51	-0.616	-0.52	-0.47	-0.473	-0.831	-0.677	-0.349	-0.285
CGAGGGTTCCC	-0.124	-0.573	-0.304	-0.206	-0.377	-0.397	-0.335	-0.0483	-0.0728
AGAGTCATCCT	-0.641	-2.61	-0.647	-1.23	-0.868	-1.06	-0.873	-1.63	-1.09
AGAAAAGCCCC	1.13	0.938	2.07	1.57	1.76	1.77	1.57	0.96	1.65
CGAGGAATCCT	-0.235	-1.18	-0.504	-0.879	-0.8	-1.08	-0.975	-0.824	-0.613
GAGGATTCCCC	2	1.1	2.67	2.18	2.19	2.43	2.09	1.54	2.11
